# From the supplement of paper PMC6555819
# System: THRa homodimer (NR concentration 90 nM)
# Experiment: PBM binding z-score (relative to random genomic background probes); higher = stronger binding; sequences stand for … in GC…GCGATTGACAGCGTAGAATGAAGG
# Method in brief: (§1)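 Binding buffer was PBS pH 7.4 with 2% milk, 0.02% Triton X-100, 1 mM DTT, 0.2 mg/mL BSA and 0.4 mg/ml salmon testes DNA. In it, ligand-free nuclear receptor dimers were incubated 1 h on custom Agilent 4×180K protein-binding microarrays carrying double-stranded probes. Antibodies against each partner (one per run) detected binding, and z-scores were calculated against random background probes after regression normalization of scanned fluorescence.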
row,Sequence,PBM binding z-score
1,TCGAGTAGGTTAGTGGCATTCAGAATGGCGTCGA,-0.559
2,CAAACTAGGTCGCGAAAGGTCAAAGTCGAATGAC,1.51
3,TCAGACAGATGAAGGTAACTCAGGTACGCAGTCG,-0.261
4,TAGCCTAGGTCATGGGCCCGTATACCACGCGAAC,1.76
5,CGTCCAAGGTCAGGGAGGTCAGTGAATGCCGAGT,3.43
6,AGTCAAAGTTCATCTAGGTACCGTAAGATATGCT,-0.565
7,TCTTATAGGTAAAAGGTGAAAGTCGGTGTGGTAA,0.525
8,TCGAGTACGTTAGGGGCATTCAGAATGGCGTCGA,-0.622
9,ATATCTAGGTAAGACTCAGTTCAGTGAAGAACGC,0.604
10,GATACAGGGTCAAGGCCAGAGTCCGCGTATTGAT,1.37
11,TCGTATAGGTAAATGCTAGGTGAAAGTCCGATCT,0.325
12,TCTTGTAGATCAAGCACGTTAAGAAAGCCTGAGT,-0.599
13,CCTGCTAGGTCATTGGTCAGCTAAAGCAGCTCGC,1.24
14,TTACCAAGGGGAAGGTCGTTGATCCCTCTGTAGA,-0.636
15,ATACCAAGGTGAACGTGAGGTCGTTGATACTAAC,3.14
16,GCTATTAGTTGGAAGGGCAACCGAATGATTCTCG,-0.242
17,TCTTGTAGATCAAGCAGCTTAAGAAAGCCTGAGT,-0.676
18,CCGAGTAGGTTATGGGGCGTTCAGGCAACGGTGA,0.402

# System: VDR homodimer (NR concentration 270 nM)
# Experiment: as above
# Method in brief: as §1
row,Sequence,PBM binding z-score
1,CCTTACGGGTCACTGCCAGGTTATAGCATTTGGA,1.47
2,TCTTGCAGATCAAGCAGGTTAAGAAAGCCTGAGT,-0.141
3,AGAACGAGGACAATGAGTTGATAGCACGGGTGGC,2.33
4,TCGAGTAGGTTAGTCGGGGCATTCACCCAACATA,0.754
5,ATATGTAGGTTACATCTGGGTCATTCAGGCTATG,1.8
6,CCGAGTAGGTTATTGGGCATTCAGGCAACGGTGA,0.256
7,CCTGCTAGGTCAATAGTCAGCTAAAGCAGCTCGC,-0.379
8,CGTCCAAGGTCAAGGTCAGTTAAAGAGACTCGAA,3.29
9,CAAACTAGGTCAAAGGACAAAGTCGAGCCAACCA,0.753
10,ACAGGCAGGTGATGAAGGTAACTCAGGCTATCAT,-0.29
11,CCGTACGGGTCACTGACAGGTTATAGCATTTGGA,0.766
12,CCTAGCAGGCCAATCTGGGTCACTCAAGGCTTGA,0.000728
13,CAAACTAGGTCAAGGTCAAGGTCGGTTTGTGCCA,4.06
14,GTTTACGGGTCAAAGGTTATAGCATGAATAGAAT,1.99
15,GCTGCTAGGTCAGGGTGGTCAGCTAACGGGTACG,0.245
16,CCAGACAGGTGAGCAGGTAACTCAGCCTCGATTA,-0.319
17,TAGCCTAGGCCATTGGGCCAGTATAGTACGCATC,-0.404
18,GCGACTGGGGCAAAGCAGGTTACGATAAGGTTGG,-0.24
19,CGTACGAGGGCATGAGTTGATAGCAAATGCCGAT,1.67
20,GTACCAAGGTGAATAGGTCCTTGATGAGTAGGCG,-0.46

row,Sequence,PBM binding z-score
1,GTCCCAAGGTGAATAGGTCGTTGATGAGTAGGCG,0.582
2,GGAACGAGGGAAAAGTTGATAGCATCTGTCGACG,-0.433
3,TCGAGTAGGTTAGTGGCATTCAGAATGGCGTCGA,-0.54
4,CAAACTAGGTCGCGAAAGGTCAAAGTCGAATGAC,3.37
5,TCAGACAGATGAAGGTAACTCAGGTACGCAGTCG,0.0374
6,TAGCCTAGGTCATGGGCCCGTATACCACGCGAAC,0.701
7,CGTCCAAGGTCAGGGAGGTCAGTGAATGCCGAGT,5.37
8,AGTCAAAGTTCATCTAGGTACCGTAAGATATGCT,5.46
9,TCTTATAGGTAAAAGGTGAAAGTCGGTGTGGTAA,0.326
10,TCGAGTACGTTAGGGGCATTCAGAATGGCGTCGA,5.05
11,ATATCTAGGTAAGACTCAGTTCAGTGAAGAACGC,1.41
12,GATACAGGGTCAAGGCCAGAGTCCGCGTATTGAT,1.73
13,TCGTATAGGTAAATGCTAGGTGAAAGTCCGATCT,-0.0661
14,TCTTGTAGATCAAGCACGTTAAGAAAGCCTGAGT,-0.125
15,CCTGCTAGGTCATTGGTCAGCTAAAGCAGCTCGC,1.27
16,TTACCAAGGGGAAGGTCGTTGATCCCTCTGTAGA,0.435
17,ATACCAAGGTGAACGTGAGGTCGTTGATACTAAC,3.61
18,GCTATTAGTTGGAAGGGCAACCGAATGATTCTCG,-0.28
19,TCTTGTAGATCAAGCAGCTTAAGAAAGCCTGAGT,-0.394
20,CCGAGTAGGTTATGGGGCGTTCAGGCAACGGTGA,0.062
